Results published in PubChem BioAssay AID1159580 (chemical genetic matrix, 2015).
Where “and” joins values, the source holds several entries; their conditions need not be identical. Equal entries are not always repeated. The whole screen tested about 5,500 compounds, of which about 2,000 (36%) were called active. About 18% were inconclusive and are not listed. Cut-off read from the data, not from the text of the source: active = normalized growth mostly below about 0.91 (no sharp cut-off); inconclusive = no clear call, values can overlap the other calls; inactive = mostly above about 0.92. The list shows a part of the results.

Experiment: chemical genetic growth profiling, strain panel (AID 1159580);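 note: tested at 20 µM; growth read once vehicle control cultures reached saturation at 30 °C; 1 = growth at the plate median or of vehicle wells; lower values mean less growth of the strain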
Conditions: S. cerevisiae deletion strains, growth OD

Measured: normalized growth

CC1(C)C=Cc2cc3ccc(=O)oc3cc2O1
inactive: locus YAL013W, strain DEP1, stronger effect = lower value 0.986 | locus YAL021C, strain ccr4, stronger effect = lower value 0.987 | locus YAL026C, strain drs2, stronger effect = lower value 0.963 | locus YAL030W, strain snc1, stronger effect = lower value 0.934 | locus YBL061C, strain skt5, stronger effect = lower value 0.972 | locus YBR021W, strain FUR4, stronger effect = lower value 0.95 | locus YBR171W, strain sec66, stronger effect = lower value 0.945 | locus YBR229C, strain ROT2, stronger effect = lower value 0.995 | locus YBR231C, strain swc5, stronger effect = lower value 0.958 | locus YBR279W, strain paf1, stronger effect = lower value 0.973 | locus YCL029C, strain bik1, stronger effect = lower value 0.967 | locus YCR088W, strain abp1, stronger effect = lower value 0.927 | locus YDL005C, strain med2, stronger effect = lower value 0.96 | locus YDL035C, strain GPR1, stronger effect = lower value 0.984 | locus YDL040C, strain nat1, stronger effect = lower value 0.962 | locus YDL074C, strain BRE1, stronger effect = lower value 0.919 | locus YDL101C, strain DUN1, stronger effect = lower value 0.987 | locus YDL134C, strain PPH21, stronger effect = lower value 0.947 | locus YDL185W, strain tfp1, stronger effect = lower value 0.975 | locus YDL192W, strain arf1, stronger effect = lower value 0.958 | locus YDR069C, strain doa4, stronger effect = lower value 0.958 | locus YDR101C, strain arx1, stronger effect = lower value 0.93 | locus YDR137W, strain rgp1, stronger effect = lower value 0.849 | locus YDR159W, strain sac3, stronger effect = lower value 0.959 | locus YDR162C, strain NBP2, stronger effect = lower value 0.976 | locus YDR195W, strain ref2 1.07 | locus YDR297W, strain sur2, stronger effect = lower value 0.965 | locus YDR318W, strain mcm21, stronger effect = lower value 0.935 | locus YDR334W, strain swr1, stronger effect = lower value 0.943 | locus YDR335W, strain msn5, stronger effect = lower value 0.919 | locus YDR388W, stronger effect = lower value 0.971 | locus YEL003W, strain gim4, stronger effect = lower value 0.951 | locus YEL037C, strain rad23, stronger effect = lower value 0.95 | locus YEL061C, strain CIN8 (second series), stronger effect = lower value 0.931 | locus YEL061C, strain CIN8, stronger effect = lower value 0.993 | locus YER016W, strain bim1, stronger effect = lower value 0.965 | locus YER110C, stronger effect = lower value 0.96 | locus YER111C, strain swi4, stronger effect = lower value 0.958 | locus YER155C, strain BEM2, stronger effect = lower value 0.973 | locus YER167W, strain BCK2, stronger effect = lower value 0.952 | locus YFR010W, strain ubp6, stronger effect = lower value 0.951 | locus YGL078C, strain dbp3, stronger effect = lower value 0.968 | locus YGL167C, strain pmr1, stronger effect = lower value 0.953 | locus YGL173C, strain kem1, stronger effect = lower value 0.949 | locus YGL227W, strain vid30, stronger effect = lower value 0.934 | locus YGL248W, strain PDE1, stronger effect = lower value 0.941 | locus YGL253W, strain hxk2, stronger effect = lower value 0.971 | locus YGR078C, strain PAC10, stronger effect = lower value 0.944 | locus YGR135W, strain pre9, stronger effect = lower value 0.907 | locus YGR252W, strain gcn5, stronger effect = lower value 0.818 | locus YHR013C, strain ard1, stronger effect = lower value 0.865 | locus YHR027C, strain rpn1, stronger effect = lower value 0.953 | locus YHR079C, strain IRE1 (second series), stronger effect = lower value 0.962 | locus YHR094C, strain hxt1, stronger effect = lower value 0.964 | locus YHR129C, strain ARP1, stronger effect = lower value 0.978 | locus YHR200W, strain rpn10, stronger effect = lower value 0.954 | locus YIL066C, strain RNR3, stronger effect = lower value 0.993 | locus YIL073C, strain SPO22, stronger effect = lower value 0.908 | locus YIL125W, strain kgd1, stronger effect = lower value 0.935 | locus YIR030C, strain dcg1, stronger effect = lower value 0.962 | locus YJL092W, strain hpr5, stronger effect = lower value 0.921 | locus YJL095W, strain BCK1 (second series), stronger effect = lower value 0.96 | locus YJL115W, strain asf1, stronger effect = lower value 0.921 | locus YJL134W, strain LCB3, stronger effect = lower value 0.991 | locus YJL154C, strain vps35, stronger effect = lower value 0.933 | locus YJL168C, strain set2, stronger effect = lower value 0.976 | locus YJL187C, strain SWE1 (second series), stronger effect = lower value 0.959 | locus YJL187C, strain SWE1, stronger effect = lower value 0.968 | locus YJR043C, strain POL32, stronger effect = lower value 0.972
0.901 (inactive) and 0.867 (active): locus YJL095W, strain BCK1, stronger effect = lower value
active: locus YBR009C, strain hhf1, stronger effect = lower value 0.875 | locus YBR023C, strain chs3, stronger effect = lower value 0.912 | locus YCL011C, strain gbp2, stronger effect = lower value 0.865 | locus YCL016C, strain dcc1, stronger effect = lower value 0.891 | locus YCL069W, strain vba3, stronger effect = lower value 0.915 | locus YDR001C, strain nth1, stronger effect = lower value 0.906 | locus YDR392W, strain spt3, stronger effect = lower value 0.58 | locus YDR502C, strain sam2, stronger effect = lower value 0.914 | locus YER015W, strain faa2, stronger effect = lower value 0.919 | locus YER155C, strain BEM2 (second series), stronger effect = lower value 0.565 | locus YGL086W, strain mad1, stronger effect = lower value 0.916 | locus YGL240W, strain doc1, stronger effect = lower value 0.863 | locus YHR079C, strain IRE1, stronger effect = lower value 0.818 | locus YHR142W, strain chs7, stronger effect = lower value 0.834 | locus YJL129C, strain trk1, stronger effect = lower value 0.778 | locus YJL164C, strain tpk1, stronger effect = lower value 0.9 | locus YJL166W, strain qcr8, stronger effect = lower value 0.896
0.984 (inactive) and 0.846 (active): locus YHR030C, strain SLT2, stronger effect = lower value
